Laboratory results as given in PubChem BioAssay (NCATS).
Where “and” joins values, the source holds several entries; their conditions need not be identical. Equal entries are not always repeated. Records with an inconclusive call do not appear. Some compounds were tested as several samples or in several runs, with calls that do not always agree. Calls of active or inactive are those of the source. Unless noted, calls come from the whole dose curve; as a rule, active = well fitted activation curve with a large enough effect; inconclusive = small, poorly fitted or top-dose-only effect; inactive = flat fitted curve, though single readings scatter.

Legend:
[1] = qHTS assay for small molecule activators of the p53 signaling pathway (AID 651743; active = well fitted activation curve with a large enough effect in the signal ratio, not every such curve was filed as active; the % refers to the signal ratio; note: series mostly up to about 92 µM; % of control where 0% means no effect); conditions: HCT-116 p53RE-bla, beta-lactamase FRET ratio, 16 h; activation: active compounds read high
In short: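 Cell-based beta-lactamase reporter (p53 response elements, HCT-116 background). After a 5-hour preincubation, cells received compound for 16 hours at 37 C; substrate development ran 2 hours at room temperature.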

[2] = qHTS assay for small molecule activators of the nuclear factor-kappa B (NF-kB) signaling pathway (AID 651749; active = well fitted activation curve with a large enough effect in the signal ratio; the % refers to the signal ratio; note: series mostly up to about 77 µM; % of control where 0% means no effect); conditions: NF-kB-bla ME-180 cells, beta-lactamase FRET ratio, 16 h; active compounds read high
In short: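 Screening used 2,000 ME-180 reporter cells per well exposed to pinned compound (23 nL) or DMSO; after 16 hr at 37C, beta-lactamase expression under NF-kB control was assessed through FRET.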

[3] = target: Tumor necrosis factor (Homo sapiens) (UniProt P01375); test: qHTS assay to identify small molecules that stimulate Tumor Necrosis Factor-alpha (TNF-alpha) secretion (AID 651757; active = well fitted curve in the direction sought with a large enough effect in the signal ratio; the % refers to the signal ratio; note: 0% is about no effect)
Sequence of Tumor necrosis factor (Homo sapiens) (P01375 whole entry, looked up): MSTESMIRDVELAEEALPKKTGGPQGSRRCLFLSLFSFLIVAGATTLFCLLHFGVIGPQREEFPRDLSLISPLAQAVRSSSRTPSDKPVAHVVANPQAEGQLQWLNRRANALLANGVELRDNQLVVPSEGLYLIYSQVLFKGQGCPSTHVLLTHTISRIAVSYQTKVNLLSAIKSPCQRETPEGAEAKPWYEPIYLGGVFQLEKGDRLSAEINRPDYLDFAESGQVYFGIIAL
In short: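 Read-out is HTRF, a TR-FRET sandwich of cryptate- and XL665-labeled anti-TNF-alpha antibodies detecting cytokine secreted by THP-1 cells. Cells had been incubated with test compounds at 37 C for 17 hrs beforehand.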

[4] = qHTS assay to identify small molecules that stimulate interleukin-8 (IL-8) secretion (AID 651758; active = well fitted activation curve with a large enough effect in the signal ratio; the % refers to the signal ratio; note: 0% is about no effect)
In short: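 THP-1, 2000 cells/well; cpd 16 h, 37 C; add cryptate + XL665 anti-IL-8 Abs; RT 1-3 h; TR-FRET read.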

[5] = qHTS assay for environmental chemicals that activate the Aryl hydrocarbon Receptor (AhR) signaling pathway (AID 651777); conditions: 1A2-DRE human hepatoma cells, luciferase, 24 h; activation: active compounds read high; note: nearly all actives have a fitted effect of over 15% in size; note: potency is the fitted concentration of half-maximal effect; for activation: % of control where 0% means no effect
In short: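 Luminescence read-out: One-Glo added for 30 min at RT after 24 hr compound treatment (37 C, 5% CO2) of human hepatoma cells expressing a DRE/CYP1A2 promoter–luciferase reporter; increased signal indicates AhR activation.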

[6] = target: Peroxisome proliferator-activated receptor alpha (Homo sapiens) (UniProt Q07869); test: qHTS assay for small molecule agonists of the peroxisome proliferator-activated receptor alpha (PPARalpha) signaling pathway (AID 651778); conditions: PathHunter PPARalpha complementation, chemiluminescence, 6 h; active compounds read high; note: % of control where 0% means no effect
Sequence of Peroxisome proliferator-activated receptor alpha (Homo sapiens) (Q07869 whole entry, looked up): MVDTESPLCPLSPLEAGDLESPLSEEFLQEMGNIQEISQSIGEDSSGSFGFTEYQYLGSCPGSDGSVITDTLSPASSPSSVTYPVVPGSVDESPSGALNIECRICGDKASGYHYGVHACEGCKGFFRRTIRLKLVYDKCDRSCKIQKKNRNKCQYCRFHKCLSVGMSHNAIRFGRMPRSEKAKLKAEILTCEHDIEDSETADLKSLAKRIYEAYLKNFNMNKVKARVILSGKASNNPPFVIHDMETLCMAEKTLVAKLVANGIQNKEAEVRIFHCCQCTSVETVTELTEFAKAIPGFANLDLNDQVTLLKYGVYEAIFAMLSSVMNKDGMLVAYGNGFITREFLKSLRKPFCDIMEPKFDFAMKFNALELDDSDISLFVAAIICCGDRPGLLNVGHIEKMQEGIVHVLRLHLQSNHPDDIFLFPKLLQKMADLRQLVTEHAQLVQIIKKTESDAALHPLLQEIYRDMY
In short: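 Cells plated at 2,000/well and held overnight at 37 C, 5% CO2, then compound added by pin tool for 6 hr; after PathHunter detection reagent and 60 min at room temperature, chemiluminescence from enzyme complementation was read.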

[7] = qHTS assay for small molecule disruptors of the mitochondrial membrane potential - 1 hr assay (AID 651754; calls by dose curve; note: nearly all actives have a fitted effect of over 35% in size; note: potency is the fitted concentration of half-maximal effect)
In short: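 HepG2, 2,000 cells/well, overnight attachment; cpd or DMSO 1 hr, 37C/5% CO2; Mito-MPS dye 30 min, 37C; fluorescence monomer (490/535) and aggregate (540/590).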

[8] = qHTS assay for small molecule disruptors of the mitochondrial membrane potential - 5 hr assay (AID 651755; calls by dose curve; note: % is set by controls: 0 for no effect and ±100 for the full control effect; nearly all actives have a fitted effect of over 40% in size)
In short: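 HepG2 cells, attached overnight at 37C, were exposed to compound or DMSO for 5 hr at 37C, 5% CO2. Mito-MPS dye was then added for 30 min, and fluorescence read at 490/535 nm (monomers) and 540/590 nm (aggregates).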

[9] = qHTS assay for small molecule agonists of the antioxidant response element (ARE) signaling pathway (AID 651741; active = well fitted activation curve with a large enough effect in the signal ratio; the % refers to the signal ratio; note: potency is the fitted concentration of half-maximal effect)
In short: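 Compounds in DMSO are pinned onto HepG2 ARE-bla cells (2,000/well) that were preincubated 5 h; plates stay 16 h at 37 C, then beta-lactamase activity is detected with LiveBLAzer B/G substrate by fluorescence.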

O=C(NO)c1ccccc1
inactive: activation [1] 3.57% | activation [2] 0.132% | outcome [3] | outcome [4] | activation [5] -0.612% | max response [6] -0.429%

CCN(CC)CCOc1ccc(/C(=C(\Cl)c2ccccc2)c2ccccc2)cc1
inactive: activation [5] -0.728% | max response [6] 11.1%

c1ccc2occc2c1
inactive: activation [1] -0.261% and -6.48% and -3.89% | activation [2] -0.808% and 0.0616% and -0.684% | Potency [7] | Potency [8] | outcome [3] | activation [5] 2.4% | max response [6] 0.199% and 3.33% and -1.19%
active: Potency [5] 1.26 mM and 25.1 µM

CC(C)(C)c1ccc(O)c(O)c1
active: Potency [9] 37.6 µM and 48.6 µM | Potency [7] 37.6 µM
inactive: activation [1] 2.58% and -2.7% | activation [2] -0.887% and -1.66% | outcome [3] | activation [5] 7.39% and 2.07% | max response [6] 11.7% and 0.802%

O=C(Nc1ccc(Cl)cc1)Nc1ccc(Cl)c(Cl)c1
inactive: activation [2] 6.88% | max response [6] -0.555%

CCCCCCCCCCCCCCCC[n+]1ccccc1
inactive: activation [1] 2.82% | Potency [7] | Potency [8] | outcome [3] | activation [5] 5.1% | max response [6] 1.85%

CCCCCCCCCCCC[N+](C)(C)Cc1ccccc1
inactive: activation [2] 3.11% | activation [5] -1.52% | max response [6] 8.99%
